# Only some compounds are listed: those with a hit (about 2.1% of all), similar ones and a draw of the others.
# INS-1E GSIS act = GLuc luminescence reporter in INS-1E cells, primary screen for activators of glucose-dependent secretion of insulin; actives 0.61% (n = 370,000); INS-1E GLuc reporter insulin secretion, 2-3 h; activation, % at 16.6 µM;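 active = lowest replicate activation of at least 40%, so every replicate reaches that level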;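 also: 0% = median of neutral control wells and 100% = median of IBMX positive control wells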
# AF4-AF9 inh = blocks AF4 peptide binding to human AF9; P42568; AlphaScreen, biotin-AF4 peptide binding to FLAG-AF9; inhibition, % at 10 µM; actives 0.47% (n = 350,000);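 active = every replicate reaching a set inhibition limit, whatever the replicate mean, cut at about 25% in these data; inconclusive = mean inhibition reaches that limit but some replicates miss it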;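 also: 0% = plate neutral control median and 100% = total signal loss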
# NSD2 HMT inh = blocks human histone methyltransferase NSD2; O96028; NSD2 peptide methylation, AlphaScreen, 120 min; inhibition, % at 12.5 µM; actives 0.54% (n = 310,000); AID 743445; in the data active = inhibition above about 50%
# Target sequence (O96028 whole entry, looked up): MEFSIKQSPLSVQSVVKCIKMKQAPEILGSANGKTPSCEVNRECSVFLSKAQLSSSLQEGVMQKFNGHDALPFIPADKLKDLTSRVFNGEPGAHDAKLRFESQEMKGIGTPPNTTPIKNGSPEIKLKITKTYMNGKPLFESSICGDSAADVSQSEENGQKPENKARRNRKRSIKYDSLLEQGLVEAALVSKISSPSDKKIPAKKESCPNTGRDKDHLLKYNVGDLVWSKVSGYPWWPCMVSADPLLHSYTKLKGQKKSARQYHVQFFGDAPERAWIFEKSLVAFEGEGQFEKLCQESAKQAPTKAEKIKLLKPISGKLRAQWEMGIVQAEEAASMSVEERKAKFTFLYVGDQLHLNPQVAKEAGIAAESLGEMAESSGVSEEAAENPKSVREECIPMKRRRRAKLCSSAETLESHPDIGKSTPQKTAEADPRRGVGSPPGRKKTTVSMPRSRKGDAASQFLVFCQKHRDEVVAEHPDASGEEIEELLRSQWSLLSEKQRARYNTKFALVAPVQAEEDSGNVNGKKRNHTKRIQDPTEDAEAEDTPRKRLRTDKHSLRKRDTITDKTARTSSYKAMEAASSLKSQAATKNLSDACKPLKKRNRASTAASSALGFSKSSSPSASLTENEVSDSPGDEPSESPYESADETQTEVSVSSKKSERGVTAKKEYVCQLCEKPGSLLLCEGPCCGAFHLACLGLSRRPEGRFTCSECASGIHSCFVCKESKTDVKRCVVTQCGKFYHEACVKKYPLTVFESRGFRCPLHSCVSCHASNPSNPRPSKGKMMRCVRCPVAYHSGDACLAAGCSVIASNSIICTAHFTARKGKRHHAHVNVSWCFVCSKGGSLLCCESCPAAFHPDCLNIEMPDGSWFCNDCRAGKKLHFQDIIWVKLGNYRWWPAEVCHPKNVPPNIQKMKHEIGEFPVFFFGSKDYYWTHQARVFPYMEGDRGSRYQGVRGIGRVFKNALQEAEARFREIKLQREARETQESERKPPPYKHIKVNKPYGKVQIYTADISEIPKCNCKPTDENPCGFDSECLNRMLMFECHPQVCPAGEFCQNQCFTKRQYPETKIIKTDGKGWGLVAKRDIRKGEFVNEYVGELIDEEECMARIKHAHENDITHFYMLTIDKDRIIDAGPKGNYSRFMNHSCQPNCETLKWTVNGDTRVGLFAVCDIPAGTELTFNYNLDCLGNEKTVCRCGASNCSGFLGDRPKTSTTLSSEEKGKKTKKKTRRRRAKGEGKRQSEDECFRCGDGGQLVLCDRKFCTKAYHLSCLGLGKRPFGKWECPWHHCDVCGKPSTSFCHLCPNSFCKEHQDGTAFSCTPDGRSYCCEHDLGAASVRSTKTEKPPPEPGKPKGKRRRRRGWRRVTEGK
# PGC1a acetyl inh = PGC1a acetylation modulation, inhibitor mode; U2OS PGC1a acetylation, AlphaScreen anti-acetyl-lysine; with virally co-expressed GCN5 acetyltransferase; inhibition, % at 15.6 µM; actives 0.17% (n = 350,000); AID 651687;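 active = every replicate shows inhibition of at least 40%; inconclusive = mean inhibition at least 40% but some replicate below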;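 also: 0% = neutral control wells and 100% = positive control wells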
# HIV Env fusion = blocks HIV Env-driven cell-cell fusion; actives 1.1% (n = 360,000); inhibition, % at 12.3 µM; HeLa-JRFL Env/CEM21 cell fusion, luciferase; AID 651610;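 active = mean replicate inhibition score of at least 50 and every replicate individually at or above 50; inconclusive = only one of the two criteria met; inactive = mean below 50 and not all replicates reaching 50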;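 also: 0% = plate neutral controls and 100% = maraviroc near 300 nM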
# COX5a expr inh = inhibitors of PGC-1a target COX5a expression in C2C12 myotubes; AID 743461; maximal activity, %; 45 tested, under 10 active; C2C12 myotubes PGC-1a adenovirus, COX5a qPCR; shares compounds with PGC1a acetyl inh;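 active = fitted dose curve reaching 40% activity at or below the highest valid dose tested; inconclusive = flat fit between 30% and 70%, or an unusable fit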
# AID743468 = change in PGC-1a target gene PDK4 expression, dose response, C2C12 myotubes, RT-qPCR, cherry-pick | shares compounds with PGC1a acetyl inh | PGC-1a adenovirus, PDK4 mRNA qPCR | PDK4 expression increase, % at 19.5 µM | 45 tested, under 10 active;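 active = fitted curve reaching a 40% PDK4 expression rise at or below the top valid tested dose; inconclusive = no clear call, values can overlap the other calls; inactive = the rest, including shifts the wrong way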
# AlphaScreen intf = counter-screen: AlphaScreen signal interference | shares compounds with AF4-AF9 inh | signal luminescence | AC50, µM (doses to about 12 µM), without a hit: at the top dose activity change, negative = inhibition | actives 45% (n = 530) | AID 720494; cut-off not given, nearly all actives have AC50 up to about 14 µM
# AlphaScreen art = counter-screen for NSD2 inhibitors: AlphaScreen artifacts | shares compounds with NSD2 HMT inh | AlphaScreen artifact counterscreen, preloaded methylated H4 peptide | AC35, µM (doses to about 10 µM), for the others: top-dose activity change, negative = signal loss | actives 9.4% (n = 1,500) | AID 1053174; call rule not given here
# * hit, by the source's call; u = inconclusive; x = no result shown; + = active, no number.
SMILES,INS-1E GSIS act,AF4-AF9 inh,NSD2 HMT inh,PGC1a acetyl inh,HIV Env fusion,AlphaScreen intf,others
O=C([C@@H]1N[C@@H]2c3cccc(=O)n3C[C@@H]2[C@H]1CO)N1CCCCC1,9,7,x,x,x,x,
Cc1ccc(-c2cc(-c3ccc(C)cc3)[n+](-c3ccc(C(=O)[O-])cc3)c(-c3ccc(C)cc3)c2)cc1,-42,26*,x,-8,10,-27%,
CCN(CC)c1ccc(N=Cc2c(O)n(CCC3=CCCCC3)c(=O)[nH]c2=O)cc1,x,x,0,11,-7,x,
CC(=O)Nc1ccc(C2CN(C)CC2C(=O)c2ccc(Cl)cc2)cc1 (configuration not stated),-2,5,16,4,4,x,
Cn1ncnc2c(=O)n(C)c(=O)nc1-2,x,x,5,100*,x,x,
C[n+]1c(-c2ccccc2)c2cc(N)ccc2c2ccc(N)cc21,-38,55*,x,3,31,8.5µM*,
O=C1CN=C(c2ccc(Br)cc2)c2c(sc3c2CCCC3)N1CCN1CCCCC1,-24,32*,5,-1,15,-37%,
CCC1CN1P(=O)(N1CCCC1)N1CC1CC (configuration not stated),18,4,-3,5,59*,x,
O=[N+]([O-])c1ccc(N2CCCCCC2)c2ncccc12,1,27*,10,-2,-3,x,
CC(C)Nc1ccc(Nc2ccccc2)cc1,-15,u,13,-17,-31,-29%,
CCN1CCN(c2ccc(N)cc2)CC1,-11,82*,57*,-12,4,4.5µM*,AlphaScreen art=-7%
O=C(CSC1c2ccccc2-c2ccccc21)N/N=C/c1ccccc1O,x,x,0,3,61*,x,
COc1ccc2c(c1)c(CCN)c(C)n2Cc1ccccc1,x,33*,29,-35,7,-30%,
N#Cc1cc2c(nc1SCC(=O)Nc1cc(Cl)cc(Cl)c1)C1CCN2CC1,-3,u,3,6,x,x,
CC(C)CC(NC(=O)CCCNC(=O)CCC(=O)OC1O[C@H]2OC3(C)CC[C@H]4[C@H](C)CCC(C1C)C24OO3)C(=O)O (some centres not stated),-15,-1,2,x,7,x,
CC1CC(C)CC(C)C(O)C(C#N)=CC=CCC(C2CCCC2C(=O)O)OC(=O)CC(O)C(C)C1 (configuration not stated),-27,-6,1,u,71*,x,
COC(=O)C1=C(c2ccc(OC(F)(F)F)cc2)C[C@@H]2CC[C@H]1N2C(=O)N1CCC(C)CC1,x,2,x,x,23,x,
COc1cc2c3cc1Oc1cc(ccc1O)C[C@@H]1c4c(cc(OC)c(O)c4Oc4ccc(cc4)C[C@H]3N(C)CC2)CCN1C,-13,u,x,0,10,x,
O=c1[nH]c2ccccc2n1C1CCN(C(c2cc3ccccc3o2)c2nnnn2Cc2ccccc2)CC1 (configuration not stated),-9,0,x,49*,34,x,COX5a expr inh=55;AID743468=-7
CC(Cc1ccsc1)NCc1cn[nH]c1-c1ccc(F)cc1F (configuration not stated),11,-18,1,-7,63*,x,
CC12CCC3C(CCC4(O)CC(O)CCC34C=O)C1(O)CCC2C1=CC(=O)OC1 (configuration not stated),4,-1,-1,x,-1,x,
O=C(c1cccc(Cl)c1)C1CCCN(Cc2ccon2)C1 (configuration not stated),-3,0,-6,x,-8,x,
COc1cc(C2c3cc4c(cc3CC3COC(=O)C32)OCO4)cc(OC)c1O (configuration not stated),-5,-4,6,x,-37,x,
O=C1NC2C(=CC(O)C(O)C2O)c2cc3c(c(O)c21)OCO3 (configuration not stated),-26,-1,1,63*,64*,x,
NCC(O)c1cc(O)c(O)cc1F (configuration not stated),x,53*,x,3,-2,-19%,

# Screens: PubChem, Broad Institute
